High-throughput results (PubChem)
DT40 TDP1 CPT: DT40-hTDP1 cell growth loss with CPT; chicken DT40 Tdp1-/-;hTDP1 cells + 20 nM CPT, ATP luminescence, 48 h; Potency, µM (titrated, usually from 46.2 µM), without a hit: at the highest dose activity change, negative = growth inhibition, actives largely listed as inhibitors; 420,000 compounds, 12% hits; note: nearly all actives have a fitted effect of over 55% in size
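Chicken DT40 Tdp1-/- cells stably complemented with human TDP1 were seeded at 400 cells/well in medium containing 20 nM camptothecin, exposed to pin-transferred compounds, and grown at 37 °C for at least 48 hr. Viability was read as ATP luminescence.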
Gal4-VP16 FLuc: counter-screen for ROR gamma inhibitors: Gal4-VP16 reporter. Potency, µM (highest dose often 53.6 µM), for inactives: top-dose activity, negative = inhibition, actives largely listed as inhibitors. AID 2546. Drosophila S2 Gal4-VP16 UAS-luciferase, luminescence, 20 h. 310,000 compounds, 3.5% hits;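 note: Gal4-VP16 expression switched on by copper sulfate through the metallothionein promoter; nearly all actives have a fitted effect of over 50% in size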
DT40 TDP1 no CPT: qHTS for Inhibitors of human tyrosyl-DNA phosphodiesterase 1 (TDP1): qHTS in cells in absence of CPT; 420,000 compounds, 15% hits; Potency, µM (titrated, usually from 46.2 µM), without a hit: top-dose activity change, negative = growth inhibition, actives largely listed as inhibitors; DT40 Tdp1-/- hTDP1 cells, no CPT, ATP luminescence, 48 h; note: nearly all actives have a fitted effect of over 55% in size
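Luminescent ATP content (CellTiter-Glo) served as the growth readout. Knockout chicken DT40 cells expressing human TDP1 were exposed to compounds without camptothecin for a minimum 48 hr at 37 °C.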
TDP1 block: TDP1 (human) enzyme inhibition. Q9NUW8. recombinant TDP1, AlphaScreen DNA substrate cleavage. Potency, µM (top dose mostly 130 µM), for the others: at the highest dose activity change, negative = inhibition, usual class: inhibitors. 350,000 compounds, 0.28% hits. AID 485290; note: nearly all actives have a fitted effect of over 40% in size
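AlphaScreen read-out: signal falls as enzyme removes the 3' tyrosine-FITC from a 5'-biotinylated DNA oligo (15 nM, 5 min, RT). Enzyme was E. coli-made recombinant Tdp1 at 1 nM, exposed to compound for 15 min beforehand; beads 10 ug/ml, 10 min.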
RORgamma inh: blocks mouse ROR gamma transcriptional activity | P51450 | Drosophila S2 Gal4-RORgamma UAS-luciferase reporter, 20 h | Potency, µM (series often up to 53.6 µM), inactives show at the top dose activity change, negative = inhibition, most hits filed as inhibitors | 310,000 compounds, 5.4% hits | AID 2551; note: nearly all actives have a fitted effect of over 60% in size
Target sequence (P51450 whole entry, looked up, the tested form may be a part): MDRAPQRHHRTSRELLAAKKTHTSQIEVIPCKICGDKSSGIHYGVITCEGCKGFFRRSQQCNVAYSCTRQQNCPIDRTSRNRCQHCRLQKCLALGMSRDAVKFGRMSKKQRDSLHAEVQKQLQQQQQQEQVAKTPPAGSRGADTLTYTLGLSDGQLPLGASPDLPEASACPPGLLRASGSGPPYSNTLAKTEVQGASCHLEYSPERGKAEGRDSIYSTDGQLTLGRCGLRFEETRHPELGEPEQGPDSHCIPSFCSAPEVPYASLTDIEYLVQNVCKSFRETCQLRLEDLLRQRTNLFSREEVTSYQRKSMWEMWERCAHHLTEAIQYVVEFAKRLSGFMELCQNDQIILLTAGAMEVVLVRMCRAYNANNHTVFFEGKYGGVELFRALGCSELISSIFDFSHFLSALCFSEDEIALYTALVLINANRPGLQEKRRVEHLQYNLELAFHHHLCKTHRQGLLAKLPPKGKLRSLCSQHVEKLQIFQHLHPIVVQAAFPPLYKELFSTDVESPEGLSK
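Luciferase reporter read in Schneider cells carrying Gal4-RORγ (mouse) and UAS-Photinus luciferase; cells given compound 1 h before 700 uM copper sulfate induction, then incubated 20 h at ambient temperature.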
* marks the source's active call; other numbers are inactive results; ? = inconclusive; . = no result given; [ ] = another dose, or the depositor's remark. Only some compounds are listed: those with a hit (about 19% of all), similar ones and a draw of the others. Calls come from the whole dose curve; as a rule, active = well fitted curve in the direction sought with a large enough effect; inconclusive = small, poorly fitted or top-dose-only effect, or another doubt; inactive = no such curve, though single readings can be large; an effect the other way counts as inactive or inconclusive. % is set by controls: 0 for no effect and ±100 for the full control effect; potency is the fitted concentration of half-maximal effect.

SMILES | DT40 TDP1 CPT | Gal4-VP16 FLuc | DT40 TDP1 no CPT | TDP1 block | RORgamma inh
CCN(CC)C(=O)C1=C(C)N(Cc2ccccc2)C(=O)C(CC(=O)NCCCCc2ccccc2)C1 (stereo not drawn) | 23.1µM* | . | 25.9µM* | . | .
Cc1ccc(NC(=O)C2CCCN(c3ncnc4c3nc3n4CCCCC3)C2)cc1F (stereo not drawn) | 18.4µM* | . | 23.1µM* | 6.2% | .
Cc1cc(=O)oc2cc(OCC(=O)NCCc3ccccc3)ccc12 | -1.4% | -0.8% | 1.6% | . | 34.9%
Cc1ccc(-c2cc(C(F)F)n3ncc(C(=O)NN4CCCCC4)c3n2)cc1 | 20.6µM* | -6.8%[10 µM] | 23.1µM* | -5.4% | -11.3%
CCCn1c(C)cc(C(=O)COc2ccc(S(=O)(=O)N(CC)CC)cc2[N+](=O)[O-])c1C | 20.6µM* | -6.3% | 23.1µM* | 5.8% | 23.9%
Cc1cccc(NC(=O)CS(=O)(=O)c2nc(-c3ccccc3)cn2-c2cccc(Cl)c2)c1C | 23.1µM* | . | 18.4µM* | 2.9% | .
CCOc1ccc(C(=O)N/N=C/c2cc(Cl)ccc2[N+](=O)[O-])cc1 | 5.0% | 5.62µM* | -24.9% | 2.6% | ?
O=C(NCCS(=O)(=O)N1CCCCC1)c1ccccc1 | -3.8% | . | -2.8% | -4.4%[0.505 µM] | .
CNC(=S)NNC(=O)c1ccc(=O)n(Cc2ccc(Cl)cc2Cl)c1 | ? | ? | ? | -3.1% | 12.6µM*
CC(NC(=O)CSc1nc(=O)cc(N)n1CCc1ccccc1)c1ccccc1 (stereo not drawn) | -15.6% | -6.2% | -14.5% | 0.0% | -23.2%
CC(C)(C)CNC(=O)C1(C)CCN1C(=O)Cc1ccc(-c2ccccc2)cc1 (stereo not drawn) | 23.1µM* | . | 18.4µM* | . | .
O=C(/C(=N/N=C/c1ccc(O)c(O)c1O)c1ccccc1)c1ccccc1 | ? | 10µM* | ? | -1.2% | ?
O=C(NCc1ccccc1)c1ccc(CSc2nc3cccnc3n2Cc2ccccc2F)cc1 | ? | . | 18.4µM* | 1.2% | .
O=C(NC1CCCC1)c1c[nH]c2ccc(S(=O)(=O)Nc3cccc(C(F)(F)F)c3)cc2c1=O | ? | . | 20.6µM* | . | .
Cc1c(C(C)C)c(=O)n(-c2ccc(S(=O)(=O)N3CCOCC3)cc2)n1C | 0.2% | 6.9% | -19.3% | -2.6% | -1.2%
COc1ccc(/C=c2/sc3n(c2=O)NC2(c4ccccc4)N(C)C(=O)N(C)C2(c2ccccc2)N=3)cc1 (stereo not drawn) | ? | -18.0% | ? | -2.3% | -0.3%
CCc1ccc(CN(C)CC(=O)Nc2ccc3c(c2)CCC3)cc1 | ? | ? | ? | -6.3% | -105.7%
O=C(CCc1nnc2ccc(N3CCCC3)nn12)Nc1ccc(F)c(F)c1 | -20.7% | -10.8% | 15.9% | 4.4% | -6.2%
Cc1cc(C)c2oc(C(=O)Nc3sc4c(c3C(=O)NCc3ccco3)CCCC4)cc(=O)c2c1 | 5.9% | . | -5.8% | 4.9% | .
CN(C)C(=O)c1ccc(NC(=O)c2ccc(-c3ccc(Cl)cc3)o2)cc1 | 23.1µM* | . | 16.4µM* | 6.8% | .
CC(=O)NC(c1ccccc1)c1nc(-c2cccc(C(=O)O)c2)cs1 (stereo not drawn) | -16.6% | . | -1.1% | . | .
COc1ccc(CN(C(=O)Nc2ccccc2)c2ccccn2)cc1OC | 2.5% | . | -18.3% | 3.6% | .
Nc1nonc1-n1nnc(C(=O)N/N=C/c2ccc(Br)cc2)c1CSC1=NCCS1 | ? | ? | 25.9µM* | 0.0% | -124.5%
CCCCc1nn2c(=O)cc(COC(=O)c3cccc(NC(=O)c4cccs4)c3)nc2s1 | -6.9% | . | -25.2% | 8.8% | .
Cc1nn(-c2ccc3ccccc3c2)c(=O)c2ccccc12 | ? | 2.2% | 16.4µM* | 0.0% | 0.6%
O=C(/C=C/c1ccccc1)NNC(=O)c1cccnc1 | 1.2% | -0.3% | 0.1% | 2.0% | -0.2%
O=S(=O)(c1ccc(NC(=S)N/N=C/c2c3ccccc3cc3ccccc23)cc1)N1CCOCC1 | 2.59µM* | 7.08µM* | 3.66µM* | 0.0% | ?
